Screening data (PubChem)
In the library only some 9.2% were active in any assay of this set; here they are far more common.
Rab9 promoter act = activates the Rab9 promoter | Huh7 Rab9 promoter-luciferase reporter, luminescence, 24 h | Potency, µM (highest dose often 9.22 µM), inactives show at the highest dose activation, negative = inhibition, usual class: activators | 320,000 compounds, 2.8% hits | AID 485297; note: % of control where 0% means no effect; nearly all actives have a fitted effect of over 60% in size
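Cells were plated at 1500 per well in reduced-serum medium with 10% FBS and left 2 h. Compound in DMSO was then added for 24 h at 37 °C. Reporter signal was read by luminescence after 10 min with luciferase detection reagent.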
ELG1 genotox = induces genotoxicity in HEK293T cells with luciferase-tagged ELG1. 330,000 compounds, 1.3% hits. HEK293T ELG1-luciferase reporter, luminescence, 16 h. AID 504466. Potency, µM (titrated, usually from 46 µM), for inactives: top-dose activity change, positive = activation, usual class: activators; note: % of control where 0% means no effect; nearly all actives have a fitted effect of over 60% in size
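DMSO vehicle served as control against compound-treated ELG1-luciferase HEK293T cells; exposure lasted 16 hr at 37 °C and 5% CO2, followed by ONE-Glo luminescence detection after 30 min.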
SMN2 splice up = increases expression of the SMN2 splice variant; 210,000 compounds, 2.8% hits; Potency, µM (titrated, usually from 46.1 µM), for the others: top-dose activity change, positive = activation, usual class: activators; HEK293 SMN2-luciferase splicing reporter, luminescence, 30-36 h; note: % of control where 0% means no effect; nearly all actives have a fitted effect of over 55% in size
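HEK293 cells carry an SMN2 […]–luciferase reporter in which exon 7 inclusion puts luciferase in frame. Cells were plated 10-12 h before compound addition, then incubated 30-36 h at 37C. ONE-Glo luminescence was read; sodium butyrate at 4.5 mM final served as control.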
NPC1 prom act = NPC1 promoter activation. 320,000 compounds, 2.4% hits. AID 485313. Potency, µM (highest dose often 9.22 µM), for the others: top-dose activation, usual class: activators. Huh7 NPC1 promoter luciferase reporter, 24 h; note: % of control where 0% means no effect; nearly all actives have a fitted effect of over 60% in size
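Huh7 reporter cells (NPC1 promoter driving luciferase) are dosed with compound for 24 h at 37 °C, 5% CO2; luciferase detection reagent is then added and luminescence measured after 10 min at ambient temperature.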
FLuc modulator = inhibits or activates purified firefly luciferase, miR-21 counter-screen; purified FLuc, Km substrates, luminescence inhibition; 360,000 compounds, 6.9% hits; Potency, µM (doses to about 57.5 µM), for the others: at the highest dose activity change, negative = inhibition, most hits filed as inhibitors; AID 588342;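 note: plate controls were vehicle for no effect and reference inhibitor for full effect; nearly all actives have a fitted effect of over 55% in size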
Target sequence (P08659 whole entry, looked up): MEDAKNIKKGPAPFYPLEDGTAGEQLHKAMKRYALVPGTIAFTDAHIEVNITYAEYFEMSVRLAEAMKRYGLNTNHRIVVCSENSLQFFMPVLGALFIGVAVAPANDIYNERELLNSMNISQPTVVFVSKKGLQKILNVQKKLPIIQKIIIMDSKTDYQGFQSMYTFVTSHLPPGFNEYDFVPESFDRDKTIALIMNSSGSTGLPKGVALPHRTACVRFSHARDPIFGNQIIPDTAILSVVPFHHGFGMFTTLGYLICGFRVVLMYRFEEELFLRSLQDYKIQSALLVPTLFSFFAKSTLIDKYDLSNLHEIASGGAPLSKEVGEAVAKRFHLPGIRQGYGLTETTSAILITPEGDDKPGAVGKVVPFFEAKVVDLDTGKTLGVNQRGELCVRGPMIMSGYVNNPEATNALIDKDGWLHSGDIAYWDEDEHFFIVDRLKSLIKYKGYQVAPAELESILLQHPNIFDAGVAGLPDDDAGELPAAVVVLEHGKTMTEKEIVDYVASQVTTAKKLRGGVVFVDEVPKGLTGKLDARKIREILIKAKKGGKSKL
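Purified P. pyralis luciferase, 10 nM final, with Km-level 10 uM D-luciferin and 10 uM ATP in 50 mM Tris acetate pH 7.5, 10 mM Mg acetate, 0.01% Tween-20, 0.05% BSA; 6-point qHTS titration about 60 µM downward; luminescence read.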
ELG1 repair inh = inhibitors of ELG1-dependent DNA repair in HEK293T cells; HEK293T ELG1-luciferase reporter, luminescence, 16 h; DNA damage induced by 5-fluorouridine; Potency, µM (series often up to 46.1 µM), inactives show at the top dose activity change, negative = inhibition, actives largely listed as inhibitors; 330,000 compounds, 2.3% hits; AID 504467; note: % is set by controls: 0 for no effect and ±100 for the full control effect; nearly all actives have a fitted effect of over 55% in size
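In this reporter screen, reduction of luminescence relative to DMSO vehicle indicated activity. Compounds and 5-fluorouridine were added together to 2,000 cells per well, incubated for 16 hr at 37 °C, then developed with ONE-Glo.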
Active calls of the source: *; ? = inconclusive; / = no result given; [ ] = dose if it differs, or a comment. Calls come from the whole dose curve; as a rule, active = well fitted curve in the direction sought with a large enough effect; inconclusive = small, poorly fitted or top-dose-only effect, or another doubt; inactive = no such curve, though single readings can be large; an effect the other way counts as inactive or inconclusive. Potency is the fitted concentration of half-maximal effect.

SMILES	Rab9 promoter act	ELG1 genotox	SMN2 splice up	NPC1 prom act	FLuc modulator	ELG1 repair inh
Cc1ccccc1C(=O)OCc1cc(=O)n2nc(C3CCCCC3)sc2n1	/	/	/	/	-14.6%	/
COc1ccccc1/C=N/Nc1cc(C)nc2ccc(C)cc12	11.3%	6.9%	/	16.0%	-12.1%	?
O=C(NCc1ccc2c(c1)CCN2C(=O)c1ccccc1)c1ccco1	/	/	/	/	-15.3%	/
CCCNC(=O)CN1C(=O)c2ccccc2Sc2ncccc21	-2.1%	0.0%	/	-0.8%	-0.6%	0.4%
Brc1ccc2c(c1)OCCOCCOc1cc(Br)ccc1OCCOCCOCCO2	-27.6%	-50.7%	-29.2%	-14.5%	1.7%	20.6µM*
Cn1cc(/C=C2\SC(=S)N(NC(=O)c3ccccc3Cl)C2=O)c2ccccc21	1.6%	0.5%	1.0%	-1.5%	26.9µM*	-5.5%
CCCCCN1C=CC(=C2C(=O)c3ccccc3C2=O)C=C1	0.0158µM*	-12.6%	-100.3%	0.126µM*	0.0675µM*	?
CCc1ccc(NC(=O)Cn2cnc3sc(C)c(S(=O)(=O)N4CCOCC4)c3c2=O)cc1	-4.9%	-1.9%	/	3.8%	2.3%	-8.1%
O=c1[nH]c2ccccc2nc1/C=C(\O)C1CC1	3.3%	5.8%	8.3%	1.6%	-0.9%	14.2%
COc1cccc(-c2nc(CS(=O)(=O)CC(=O)Nc3ccc(C)c(Cl)c3)c(C)o2)c1	/	/	-5.8%	/	-11.3%	/
Brc1c(CSc2nc3ccccc3o2)nc2ncccn12	?	?	28.3%	?	15.1µM*	?
O=C(OC1CCCCC1)c1ccc(NC(=O)C2CCCCC2)cc1	0.3%	-0.4%	-61.2%	-2.6%	?	?
CC(NC(=O)c1ccc(Br)o1)C1CC2CCC1C2 (stereo not given)	-0.9%	-0.5%	/	-1.5%	2.3%	0.9%
COc1cc(OC)c(S(=O)(=O)NC(C)C)cc1C(=O)O	0.1%	5.3%	/	-7.1%	1.2%	2.8%
CCOc1cccc(C(=O)Nc2ccc3[nH]ncc3c2)c1	2µM*	?	/	2.82µM*	5.36µM*	?
Nc1ccccc1N=Nc1ccccc1N	1.58µM*	?	/	1.58µM*	5.36µM*	?
O=C(COc1ccc2ccccc2c1Br)Nc1ccncc1	-10.5%	8.4%	/	-13.7%	12µM*	9.8%
COc1ccc2nc(NCc3ccccc3)[nH]c2c1	?	?	12.6µM*	17.0%	15.1µM*	?
O=C(COc1ccc(C(=O)O)cc1)Nc1cccc(C(F)(F)F)c1	-1.0%	2.6%	-2.2%	3.2%	-13.7%	-2.1%
Cc1cc(N)n(-c2ccc3ccccc3c2)n1	?	?	?	24.6%	16.9µM*	?
Cc1c(CC(=O)N[C@@H](C)C(=O)O)c(=O)oc2c(C)c3occ(-c4ccccc4)c3cc12	-7.6%	0.7%	/	-4.1%	-5.1%	-16.2%
CCOc1cc(C(=O)NC(CC(=O)O)c2ccc(OC3CCCC3)cc2)cc(OCC)c1OCC (stereo not given)	-1.0%	-2.8%	/	-4.1%	-1.4%	1.7%
COCC(=O)Nc1nc(-c2ccc([N+](=O)[O-])cc2)cs1	?	-0.3%	3.2%	0.3%	-4.9%	3.3%
O=C(Nc1cccc(O)c1)c1cc(-c2cccs2)on1	-1.9%	11.6µM*	/	-1.0%	0.849µM*	?
CCCn1nc(C(=O)Nc2nc(-c3ccccn3)cs2)c2ccccc2c1=O	-8.3%	8.3%	/	-2.0%	-11.7%	7.3µM*
SMILES	Rab9 promoter act	ELG1 genotox	SMN2 splice up	NPC1 prom act	FLuc modulator	ELG1 repair inh
Cc1ccc(S(=O)(=O)N2CCN(C(=O)CN3C(=O)c4ccc([N+](=O)[O-])cc4C3=O)CC2)cc1C	-0.7%	-1.9%	/	0.1%	0.5%	2.9%
COc1cc(NC(=O)c2cnc(N)o2)cc(C(=O)Nc2cccc(C(F)(F)F)c2)c1	-5.8%	-13.1%	/	-2.8%	21.3µM*	14.6µM*
C=CCn1c(C)cc(C(=O)CSc2nc3ccccc3[nH]2)c1C	0.316µM*	?	-58.7%	0.126µM*	0.301µM*	?
CC(=O)Nc1ccc(NC(=O)CCCn2nc(C)c3sc4ccccc4c3c2=O)cc1	/	/	/	/	-6.4%	/
O=C(Nc1ccc(F)cc1)NC1CCCCC1	?	?	2.6%	?	?	?
Cc1ccc(OCCSc2nc(N)cc(N)n2)cc1	1.78µM*	?	/	3.16µM*	23.9µM*	?
O=C(CSc1nccn1-c1ccc(F)cc1)Nc1ccc(OC(F)(F)F)cc1	/	/	/	/	-1.3%	/
CC(Cc1ccccc1)NC(=O)c1ccc([N+](=O)[O-])cc1 (stereo not given)	1.78µM*	?	14.1µM*	2.82µM*	12µM*	?
Cc1nn(-c2ccccc2)c(/N=C/c2ccccc2O)c1-c1ccccc1	2.82µM*	?	11.2µM*	2.24µM*	-14.9%	?
Cc1ccc2scc(N3CCCCC3C)c(=O)c2c1 (stereo not given)	/	/	/	/	0.953µM*	/
CCOC(=O)c1sc(Nc2ccc(OCC)cc2)nc1C	-1.3%	7.1%	/	-1.6%	?	-2.7%
COC(=O)c1ccccc1N=Nc1c(N)[nH][nH]c1=O	-4.4%	-8.5%	/	-2.4%	10.7µM*	-6.2%
COc1ccc(CCC(C)NCC(C)c2ccccc2)cc1 (stereo not given)	-1.1%	-4.3%	/	4.9%	-0.9%	-16.0%
CCOc1ccc(/C=C2\SC(=S)N(CCC(=O)N(CCO)c3ccccc3)C2=O)cc1	-10.2%	-5.6%	/	0.1%	9.53µM*	-17.9%
CC1(C)CC(=O)C=C(Nc2ccc([N+](=O)[O-])cc2)C1	8.8%	-3.4%	/	1.6%	-13.2%	0.0%
O=C(CSc1nnnn1-c1ccccc1)N1N=CCC1c1ccccc1 (stereo not given)	13.8%	1.8%	19.0%	4.0%	15.1µM*	0.8%
O=C(NCCO)c1ccc2c3n(nc2c1)-c1ccc(Cl)cc1CO3	3.55µM*	?	/	2µM*	6.01µM*	?
Cc1ccc(C)c(OCCn2cc(/C=C(\C#N)C(=O)NCc3cccs3)c3ccccc32)c1	2.4%	-2.0%	3.8%	-1.6%	5.8%	5.8µM*
CCOC(=O)c1cc(-c2cccs2)nc2c1c(C)nn2-c1ccccn1	-1.1%	-9.3%	-50.0%	-1.8%	?	?
COc1nc(-c2ccccc2)ccc1-c1noc(-c2cccnc2)n1	?	-3.6%	/	26.8%	?	?
CCN1C(=O)CC(N2CCN(c3ccc(Cl)cc3)CC2)C1=O (stereo not given)	1.6%	-7.2%	-9.2%	-6.0%	2.6%	-24.9%
COC(=O)c1cc(OC)c(OC)cc1NC(=O)c1cccc(OC)c1OC	-7.8%	-5.3%	-14.1%	3.4%	-4.0%	?
